For 14 compounds, composite z-score and z-score results are on record in PubChem BioAssay.

Experiment [1] concerns PRMT1 (protein arginine N-methyltransferase 1). Kind of experiment: PRMT1 binders on small-molecule microarrays, primary screen, biochemical, small-molecule microarray, 635 nm fluorescence (AID 1088).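 Further: binding of Prmt1 protein to compounds spotted on small-molecule microarray slides.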 The following applies: small-molecule microarray binding, higher = more signal.
Experiment [2] can be described thus: yeast growth modulation, basal conditions, primary screen, YJM789 clinical isolate, OD600, 24 h (AID 1089).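 Further: growth of clinical yeast isolate S. cerevisiae YJM 789 seeded 1000 cells per well; test concentration not given here.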 The note with it: S. cerevisiae YJM789 growth, higher = more signal, called active from +8 up or from −8 down.
The nature of experiment [3]: fission yeast growth modulation, primary screen, strain 972, OD600, 24 h, no modulator (AID 1090).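 Further: basal condition with compound alone and no growth modifier present; test concentration not given here.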 The note with it: S. pombe 972 growth, higher = more signal, called active from +8 up or from −8 down.
A short description of experiment [4]: S. cerevisiae growth modulation with rapamycin, primary screen, strain BY4716, OD600, 96 h (AID 1091). Further: test concentration not given here. The note with it: higher = more signal, called active from +8 up or from −8 down.
Experiment [5] addresses Torsin-1A-interacting protein 2 (Homo sapiens) (UniProt Q8NFQ8). Kind of experiment: LULL1 binders on small-molecule microarray, primary screen, cell lysate, human LULL1 lysate, 635/667 nm fluorescence (AID 1092).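 Further: probe is lysate of COS7 cells overexpressing human LULL1; score merges per-feature 667 nm fluorescence with signal-to-noise.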 The note with it: hLULL1 lysate binding, 635 nm fluorescence, higher = more signal.
Experiment [6] is described as follows: E. coli growth modulation, two-sided OD650, primary screen, E. coli filamentation project, strain DRC41, 24 h (AID 1093).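 Further: MC1000 strain lacking acrAB efflux and sulA so SOS filamentation is blocked; test concentration not given here.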 The note with it: OD650, 24 h, higher = more signal, called active from +8 up or from −8 down.
Experiment [7] can be described thus: small-molecule microarray binders of probe aLefty2, primary screen, biochemical, biotinylated probe, 635/667 nm fluorescence (AID 1094).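 Further: score merges spot fluorescence near 667 nm with spot signal-to-noise ratio.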 The following applies: higher = more signal.
The subject of experiment [8] is Noggin (protein binding on small-molecule microarray). Kind of experiment: Noggin binders on small-molecule microarray, primary screen, biochemical, 635/667 nm fluorescence (AID 1095).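 Further: score merges 667 nm feature fluorescence with signal to noise over triplicate slides.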 The following applies: 635 nm fluorescence, higher = more signal.
The target of experiment [9] is Neurogenic locus notch homolog protein 3 (Homo sapiens) (UniProt Q9UM47). In words: NOTCH3 binders on small-molecule microarray, primary screen, biochemical, 635/667 nm fluorescence (AID 1096). The note with it: NOTCH3 binding, 635 nm fluorescence, higher = more signal.
Chain of Neurogenic locus notch homolog protein 3 (Homo sapiens) (Q9UM47 whole entry, looked up): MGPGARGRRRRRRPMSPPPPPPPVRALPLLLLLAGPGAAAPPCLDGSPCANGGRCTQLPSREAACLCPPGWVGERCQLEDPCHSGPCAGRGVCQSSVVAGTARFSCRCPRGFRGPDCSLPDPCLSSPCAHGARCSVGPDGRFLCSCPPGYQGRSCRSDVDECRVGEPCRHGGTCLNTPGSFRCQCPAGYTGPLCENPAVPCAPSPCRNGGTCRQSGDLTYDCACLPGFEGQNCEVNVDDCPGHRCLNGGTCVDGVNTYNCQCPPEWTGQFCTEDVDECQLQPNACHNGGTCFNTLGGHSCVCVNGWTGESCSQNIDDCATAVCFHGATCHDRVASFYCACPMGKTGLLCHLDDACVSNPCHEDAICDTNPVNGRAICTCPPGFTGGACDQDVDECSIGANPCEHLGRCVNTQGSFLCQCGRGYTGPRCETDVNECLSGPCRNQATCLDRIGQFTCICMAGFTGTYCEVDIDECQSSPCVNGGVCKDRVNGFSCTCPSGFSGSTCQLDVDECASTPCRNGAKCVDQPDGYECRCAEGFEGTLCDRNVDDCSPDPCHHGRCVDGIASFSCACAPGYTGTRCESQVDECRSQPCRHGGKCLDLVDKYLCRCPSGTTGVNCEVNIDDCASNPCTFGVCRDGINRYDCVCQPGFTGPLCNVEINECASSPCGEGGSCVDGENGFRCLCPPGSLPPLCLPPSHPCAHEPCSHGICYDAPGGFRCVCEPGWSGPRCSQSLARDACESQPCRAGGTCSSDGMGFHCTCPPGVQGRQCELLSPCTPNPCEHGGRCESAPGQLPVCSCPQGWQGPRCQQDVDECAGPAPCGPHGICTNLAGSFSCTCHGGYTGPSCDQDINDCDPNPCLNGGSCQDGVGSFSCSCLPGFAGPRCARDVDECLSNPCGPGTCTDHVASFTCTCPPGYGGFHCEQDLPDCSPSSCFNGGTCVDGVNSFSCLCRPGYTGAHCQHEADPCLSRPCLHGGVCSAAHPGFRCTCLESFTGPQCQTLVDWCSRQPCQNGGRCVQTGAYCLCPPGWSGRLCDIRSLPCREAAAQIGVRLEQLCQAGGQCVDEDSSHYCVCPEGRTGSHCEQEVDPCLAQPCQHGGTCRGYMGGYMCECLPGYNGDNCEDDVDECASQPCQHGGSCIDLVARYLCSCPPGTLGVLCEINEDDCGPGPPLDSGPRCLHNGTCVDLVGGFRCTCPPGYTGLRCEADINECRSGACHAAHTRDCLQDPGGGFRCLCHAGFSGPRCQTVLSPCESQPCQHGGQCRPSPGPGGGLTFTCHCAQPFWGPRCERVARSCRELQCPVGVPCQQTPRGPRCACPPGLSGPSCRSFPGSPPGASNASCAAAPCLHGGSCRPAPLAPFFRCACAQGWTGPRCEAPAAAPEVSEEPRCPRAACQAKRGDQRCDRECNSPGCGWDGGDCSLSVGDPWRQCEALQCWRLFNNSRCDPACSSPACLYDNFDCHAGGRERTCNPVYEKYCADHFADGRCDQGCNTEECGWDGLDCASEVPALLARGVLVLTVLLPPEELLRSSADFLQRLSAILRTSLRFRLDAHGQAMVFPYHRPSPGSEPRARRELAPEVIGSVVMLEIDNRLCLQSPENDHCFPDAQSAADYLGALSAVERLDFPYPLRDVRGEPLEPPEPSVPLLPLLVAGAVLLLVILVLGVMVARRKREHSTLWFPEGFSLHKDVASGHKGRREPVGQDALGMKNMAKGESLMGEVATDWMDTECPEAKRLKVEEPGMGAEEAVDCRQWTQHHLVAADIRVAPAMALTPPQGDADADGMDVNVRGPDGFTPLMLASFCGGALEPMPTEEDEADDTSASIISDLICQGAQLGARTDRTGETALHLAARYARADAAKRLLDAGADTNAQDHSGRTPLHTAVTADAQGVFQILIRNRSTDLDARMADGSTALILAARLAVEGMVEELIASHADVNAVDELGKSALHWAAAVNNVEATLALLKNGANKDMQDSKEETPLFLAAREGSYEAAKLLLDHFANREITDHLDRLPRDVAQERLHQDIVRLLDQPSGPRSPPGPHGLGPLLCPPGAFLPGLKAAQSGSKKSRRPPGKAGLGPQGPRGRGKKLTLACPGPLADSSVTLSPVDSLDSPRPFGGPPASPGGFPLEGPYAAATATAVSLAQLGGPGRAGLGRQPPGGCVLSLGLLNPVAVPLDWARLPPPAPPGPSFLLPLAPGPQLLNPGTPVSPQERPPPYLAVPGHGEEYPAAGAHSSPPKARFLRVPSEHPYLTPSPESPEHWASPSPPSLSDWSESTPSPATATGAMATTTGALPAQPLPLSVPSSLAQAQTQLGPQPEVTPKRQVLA
A short description of experiment [10]: small-molecule microarray binders of probe aEGFR, primary screen, biochemical, biotinylated probe, 635/667 nm fluorescence (AID 1097).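 Further: probe is a biotinylated anti-EGFR antibody binding compounds printed on slides; score combines fluorescence near 667 nm and signal to noise of each spot.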 The note with it: higher = more signal.

SMILES strings stand for the structures. Calls of active or inactive are those of the source.

Chain of Torsin-1A-interacting protein 2 (Homo sapiens) (Q8NFQ8 whole entry, looked up): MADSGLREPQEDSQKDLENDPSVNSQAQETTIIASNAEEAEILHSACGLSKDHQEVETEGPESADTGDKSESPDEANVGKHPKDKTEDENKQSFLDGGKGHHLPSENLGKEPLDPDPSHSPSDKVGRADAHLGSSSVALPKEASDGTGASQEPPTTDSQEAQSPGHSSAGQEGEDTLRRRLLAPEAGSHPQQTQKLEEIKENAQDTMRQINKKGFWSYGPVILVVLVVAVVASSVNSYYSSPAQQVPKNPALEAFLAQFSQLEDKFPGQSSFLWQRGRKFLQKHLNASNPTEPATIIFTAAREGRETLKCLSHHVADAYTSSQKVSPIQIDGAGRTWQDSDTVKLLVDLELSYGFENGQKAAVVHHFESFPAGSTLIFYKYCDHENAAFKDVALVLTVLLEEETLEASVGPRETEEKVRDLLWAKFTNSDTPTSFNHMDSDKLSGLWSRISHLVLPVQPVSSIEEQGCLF

In the case of `O=C(NCCN1CCOCC1)[C@@H]1c2ccccc2C(=O)N(Cc2cc(C(F)(F)F)cc(C(F)(F)F)c2)[C@H]1c1ccc(CO)cc1`, the composite z-score in experiment [1] is 1.56; in [5], 2.37; in [7] it was -0.0856; in experiment [8] it was -0.901; in [9], -0.578; in experiment [10], -0.0744. Moreover, the z-score was 0.764 (inactive) in experiment [2], -0.091 (inactive) in experiment [3], 0.0371 (inactive) in experiment [4] and 0.339 (inactive) in [6].

As for `CCCC=C(CCC)[C@@H](NC(=O)OCC(C)C)c1ccccc1`, the composite z-score in experiment [1] worked out at 0.934; in [5], 2.01; in experiment [7], 0.678; in experiment [8], 1.11; in experiment [9], 1.12; in [10], 0.548. The z-score in experiment [2] was 0.69 (inactive); in experiment [3], -0.623 (inactive); in [4], 1.94 (inactive); in experiment [6] it was -1.68 (inactive).

As to `NC(=O)[C@@H]1[C@H]2C(=O)O[C@H](c3ccccc3)[C@H](c3ccccc3)N2[C@H](c2ccc(O)cc2)[C@@]12C(=O)Nc1ccc(C#CC3=CCCCC3)cc12`, the composite z-score is 1.55 in experiment [1]; 3.22 in experiment [5]; -0.21 in experiment [7]; 0.87 in [8]; 1.11 in experiment [9]; -0.176 in experiment [10]. For the same compound, the z-score in experiment [2] is 1.98 (inactive); in experiment [3], 1.4 (inactive); in experiment [4], 2.74 (inactive); in experiment [6], -0.716 (inactive).

Turning to `CC(C)N1CC=CC23O[C@@H]4C=CCOC(=O)[C@@H]4[C@H]2C(=O)N(CCCCCO)[C@@H]3C1=O` (stereo not given in full), the composite z-score was 0.637 in experiment [1]; 2.64 in experiment [5]; -0.137 in experiment [7]; -0.325 in experiment [8]; -0.107 in [9]; -0.111 in experiment [10]. Also, the z-score in [2] is -1.04 (inactive); in experiment [3], -0.288 (inactive); in [4], -2.25 (inactive); in [6] it was 3.13 (inactive).

For `Cc1ccc(/C=C/C=O)cc1`, the composite z-score in experiment [1] was -0.379; in experiment [5], -0.1; in experiment [7] it was -0.123; in experiment [8], -0.244; in [9], -0.998; in experiment [10], -0.135. The z-score in experiment [2] was 0.427 (inactive); in experiment [3], -4.06 (inactive); in experiment [4], -0.141 (inactive); in experiment [6], 0.492 (inactive).

For `CC[C@@H]1C=C(C(=O)O)[C@H](c2cccc3ccccc23)N1S(=O)(=O)c1ccc(C)cc1`, the composite z-score was 0.479 in experiment [1]; 3 in experiment [5]; -0.0537 in experiment [7]; 0.0891 in [8]; 0.814 in experiment [9]; -0.0356 in experiment [10]. Moreover, the z-score was -0.118 (inactive) in [2], 1.49 (inactive) in [3], -0.168 (inactive) in [4] and -0.428 (inactive) in [6].

Take `NC(=O)[C@@]1(Cc2ccccc2)N=C(c2ccc(OCCCO)cc2)O[C@H]1c1ccccc1`: the composite z-score in [1] is 0.439; in experiment [5] it was 2.41; in experiment [7], 0.0694; in [8], 0.0537; in experiment [9] it was -0.0043; in experiment [10], -0.0996. The z-score in experiment [2] was 3.21 (inactive); in experiment [3], 1.04 (inactive); in experiment [4], -0.0393 (inactive); in experiment [6], 1.95 (inactive).

In the case of `O=C(CS)NCCCCCNC(=O)[C@@H]1C[C@@H]2C(=O)NCC(=O)N2[C@@H]1c1cccc(OCCO)c1`, the composite z-score in [1] was 0.701; in [5], 2.92; in [7], -0.0823; in [8], 0.271; in [9], 0.328; in experiment [10], -0.0466. For the same compound, the z-score in [2] is -5.72 (inactive); in [3], -0.31 (inactive); in experiment [4] it was -0.485 (inactive); in [6] it was 2.71 (inactive).

In the case of `O=C1O[C@H](c2ccccc2)[C@H](c2ccccc2)N2[C@H]1[C@@H](C(=O)NC[C@H](O)c1ccccc1)[C@]1(C(=O)Nc3ccc(C#CC4=CCCCC4)cc31)[C@H]2c1ccccc1OCCO`, the composite z-score in experiment [1] is 1.43; in experiment [5], 1.64; in [7], 0.107; in experiment [8], 0.545; in experiment [9], 0.786; in experiment [10] it was 0.032. In addition, the z-score was 2.2 (inactive) in [2], -0.874 (inactive) in experiment [3], 2.64 (inactive) in [4] and -0.0991 (inactive) in [6].

Regarding `C=C(C)[C@@H]1CC=C(C(O)C2C=CC3C(=O)NC(=O)C3N2Nc2ccc(Cl)cc2Cl)CC1` (stereo not given in full), the composite z-score in [1] is 0.794; in experiment [5] it was 2.91; in experiment [7], 0.325; in [8] it was -0.821; in experiment [9], 1.06; in [10], 0.0044. Besides, the z-score in experiment [2] is -9.03 (active); in experiment [3] it was -5.22 (inactive); in experiment [4], 3.45 (inactive); in [6] it was -2.91 (inactive).

Consider `CCOc1ccc(N2C(=O)CSC2c2cccc([N+](=O)[O-])c2)cc1` (stereo not given), for which the composite z-score in experiment [1] is 0.971; in experiment [5] it was 1.63; in experiment [7] it was -0.0555; in experiment [8], 0.154; in experiment [9], 0.699; in experiment [10] it was -0.0697. Also, the z-score in experiment [2] is 0.493 (inactive); in [3], 0.527 (inactive); in experiment [4], 0.712 (inactive); in experiment [6], 1.01 (inactive).

In the case of `O=C(CS)NCCCCCNC(=O)[C@H]1C[C@H]2C(=O)NCC(=O)N2[C@H]1c1cccc(OCCO)c1`, the composite z-score in experiment [1] was 0.151; in experiment [5] it was 0.556; in experiment [7], -0.0778; in experiment [8], 0.262; in experiment [9], -0.154; in experiment [10], -0.0987. In addition, the z-score is -0.881 (inactive) in experiment [2], 0.145 (inactive) in experiment [3], -0.336 (inactive) in experiment [4] and 0.663 (inactive) in experiment [6].

As for `C=CC[C@]1(C(=O)NCc2ccccc2)N=C(c2ccc(OCCCO)cc2)O[C@H]1c1ccccc1CN=[N+]=[N-]`, the composite z-score in experiment [1] is 1.35; in experiment [5], 2.87; in [7], 0.0634; in experiment [8], 0.853; in [9] it was 1.06; in experiment [10], 0.107. Besides, the z-score is -0.755 (inactive) in experiment [2], -0.175 (inactive) in experiment [3], 1.54 (inactive) in experiment [4] and -0.765 (inactive) in experiment [6].

As for `CC(C)[Si](C#CCCCC#N)(O[C@H](c1ccccc1)c1cn(Cc2cccc(Cl)c2)nn1)C(C)C`, the composite z-score is 1.52 in experiment [1]; 1.42 in [5]; 0.0322 in experiment [7]; 0.342 in experiment [8]; 1.13 in [9]; 0.0363 in experiment [10]. In addition, the z-score was -0.135 (inactive) in [2], -0.483 (inactive) in [3], -3.21 (inactive) in experiment [4] and 1.79 (inactive) in experiment [6].
